Source: PubChem BioAssay AID1259343 (VanderVen Lab, College of Veterinary Medicine, Cornell …, 2017)
The whole screen tested about 6,200 compounds, of which about 2,900 (47%) were called active. So high a share suggests a set chosen from earlier hits. The list shows a part of the results. A number with no mark means an inactive call. No stated cut-off is given here; in the data, active means inhibition above about 50%; inactive means the rest.

experiment: Mycobacterium tuberculosis growth inhibition, primary screen (AID 1259343); conditions: inhibition: at 10 µM, active compounds read high; outcome: 10 uM

Row | SMILES | inhibition
1 | C=C1/C(=N\OC(=O)Nc2ccc(C)cc2)CC2CC1C2(C)C (stereo unspecified) | 86.8% (active)
2 | N#Cc1cccc(C(=O)NCc2cccnc2OC2CCCC2)c1 | -4.09%
3 | CCc1ccc(N2C(=O)C3N=NN(Cc4ccccc4)C3C2=O)cc1 (stereo unspecified) | 93.5% (active)
4 | Cc1ccc(NC(=O)c2cc3c(C(F)(F)F)cc(=O)[nH]c3o2)c(Cl)c1 | 101% (active)
5 | CC(C)c1ccc(C(C)NC(=O)c2cccn2C)cc1 (stereo unspecified) | 79% (active)
6 | O=C(c1ccc(C(F)(F)F)c(F)c1)N1CCC(Cc2ccc(F)cc2)CC1 | 87% (active)
7 | C=C(C)Cn1c(SCCCC)nc2c1c(=O)[nH]c(=O)n2C | -35.9%
8 | CCCCn1c(O)c(C=Nc2cccc(C)c2)c(C)c(C#N)c1=O | -35.7%
9 | Cc1ccc(-n2cc(O)nn2)cc1 | 94% (active)
10 | CCc1cc(=O)[nH]c(-n2nc(C)cc2NC(=O)C2CC(=O)N(c3ccc(C)c(C)c3)C2)n1 (stereo unspecified) | 101% (active)
11 | Cc1cc(C2=NNC(=NCc3ccc4c(c3)OCO4)SC2)c(C)n1Cc1ccco1 | -5.02%
12 | O=C(Cc1c(F)cccc1Cl)Nc1nc2c(s1)CCCC2 | 95.5% (active)
13 | CN(Cc1ccc(C(N)=O)cc1)Cc1ccccc1Br | 17.4%
14 | COc1ccc(-c2nc(C=CC(=O)N3CCCC4CCCCC43)cs2)cc1 (stereo unspecified) | 62.1% (active)
15 | c1ccc2[nH]c(-c3ccc(OCc4nc(CC5CC5)no4)cc3)nc2c1 | 10.7%
16 | CC(C)NS(=O)(=O)CCCOc1ccc2c(c1)OCO2 | 50.3% (active)
17 | Cc1cc(C2=NNC(=NC3CCCC3)SC2)c(C)n1Cc1ccco1 | 99.4% (active)
18 | COC(=O)c1ccc(OC)c(CN2N=NC3C(=O)N(c4ccc(OC)c(Cl)c4)C(=O)C32)c1 (stereo unspecified) | 55.6% (active)
19 | CCn1nnc2c(=O)n(CC(=O)c3ccc(OC)cc3)cnc21 | 77.2% (active)
20 | CCOP(=O)(Oc1ccccc1)c1c([N+](=O)[O-])cc(C(F)(F)F)cc1[N+](=O)[O-] (stereo unspecified) | 94.9% (active)
21 | CCc1ccc(NC(=O)CNc2ccc(F)c(F)c2F)cc1 | 96.5% (active)
22 | CC1CC(=NNc2nc3ccccc3s2)CC(C)(C)C1 (stereo unspecified) | 23.3%
23 | COC(=O)c1cc(-c2cc3ccccc3o2)on1 | 99.1% (active)
24 | CCCCCCCCN1C(=O)CC(=O)NC1=S | 27.6%
25 | O=C1c2cccc3cccc(c23)C(=O)N1CCCCCc1n[nH]c(=S)o1 | 29.7%
26 | Cc1ccc2nc(-c3ccccn3)c(NC(C)(C)CC(C)(C)C)n2c1 | 101% (active)

Row | SMILES | inhibition
27 | COc1cccc(CN2CCC(C(=O)Nc3ccc(Oc4ccccc4F)cc3)CC2)c1 | 62.3% (active)
28 | Fc1ccccc1-c1noc2nc(NC3CC3)ccc12 | 70.5% (active)
29 | O=c1cc(CN2CCc3ccccc32)occ1OCc1ccc(Cl)cc1 | 1.87%
30 | CC1Oc2ccccc2OC1C(=O)NCCOc1ccc2ccccc2c1 (stereo unspecified) | 29.2%
31 | CC(C)n1cc(CN2CCC(C(=O)Nc3cccc(-c4cccc(Cl)c4)c3)CC2)cn1 | 46.3%
32 | CCCC(C)(C)NC(=O)c1nnn(-c2ccc(F)cc2)c1C | 16.4%
33 | Brc1ccccc1-c1nnc(SCc2ncc(-c3ccccc3)o2)o1 | -4.92%
34 | CC(C)(C)c1nnc(NC(=O)c2cc(C(F)(F)F)cc(C(F)(F)F)c2)s1 | 96% (active)
35 | CC(C)(C)n1c(NC(=O)c2ccc(F)cc2Cl)nc2ccccc21 | -8.71%
36 | O=S(=O)(CCNc1ccc(Br)cc1)c1ccc(Cl)cc1 | 93.3% (active)
37 | COC(F)(C(=O)Nc1ccc(C)c(Br)c1)C(F)(F)F (stereo unspecified) | 56.7% (active)
38 | O=C(Cc1csc(NC(=O)NC2CCCCC2)n1)Nc1ccc(Oc2ccccc2)cc1 | -2.63%
39 | Cc1ccc(CC2CC(=O)N(C3CCCCC3)C2=O)cc1 (stereo unspecified) | 36.3%
40 | COc1ccc(CC(=O)Nc2cc(-c3cccs3)nn2-c2nc(C)cc(=O)[nH]2)cc1 | 99.4% (active)
41 | O=C(CCl)N1CCN(c2ccccc2F)CC1 | 97.1% (active)
42 | Clc1ccc(OCCN2CCc3ccccc3C2)cc1 | 87.5% (active)
43 | O=C(OC(C(=O)Nc1cc(Cl)cc(Cl)c1)c1ccccc1)C1=COCCO1 (stereo unspecified) | 78.7% (active)
44 | CCOC(=O)CNc1c(-c2ccccc2Cl)nc2ccc(Br)cn12 | 88.4% (active)
45 | Oc1ccc(Cl)cc1Sc1cc(Cl)ccc1O | 101% (active)
46 | CC(=O)N=c1c(Nc2ccc(Cl)cc2)nc(=O)[nH]n1C | 85.5% (active)
47 | CCOC(=O)c1c(C)[nH]c(C(=O)OCC(=O)C23CC4CC(CC(C4)C2)C3)c1C | -59.8%
48 | Cc1ccc(NS(=O)(=O)c2ccc(C)c(F)c2)c(C(=O)O)c1 | 8.32%
49 | CN(C)C(=O)CSCC(=O)O | -0.78%
50 | CC(=O)/C(=N/Nc1ccccc1[N+](=O)[O-])Oc1ccc(Br)cc1 | -28.4%
51 | COc1cccc(-c2ccc(NC(=O)C3CCCN(C(=O)c4cnsn4)C3)cc2)c1 (stereo unspecified) | inactive
52 | CC(C(O)c1ccccc1)N(C)C(=O)c1ccccc1 (stereo unspecified) | 1.34%

Row | SMILES | inhibition
53 | Cc1cc(C)nc(Nc2nc(C(N)Cc3ccc(C(F)(F)F)cc3)cs2)n1 (stereo unspecified) | 79.2% (active)
54 | N#Cc1ccc(C2C=C(c3ccc(Br)cc3)Nc3nc(C(F)(F)F)nn32)cc1 (stereo unspecified) | 90.9% (active)
55 | C[C@]12C=CC(=O)C=C1CC[C@@H]1C2=CC[C@]2(C)[C@@H](C(=O)CN3CCN(c4cc(N5CCCC5)nc(N5CCCC5)n4)CC3)CC[C@@H]12 | 89.9% (active)
56 | CN(C1CCCCC1)S(=O)(=O)N1CCc2ccccc21 | 98.1% (active)
57 | CC1CCc2sc(-c3nnc(SCc4nc(-c5cccs5)no4)o3)cc2C1 (stereo unspecified) | 5.99%
58 | Cn1nc(C(F)(F)F)cc1-c1ccc(C(=O)O)s1 | 46.4%
59 | CCOC(=O)c1nn(-c2ccc(OCC)cc2)c2nnc(Cc3cccnc3)c(=O)n12 | -11.2%
60 | O=C(O)c1c[nH]c2c(Cl)c(Cl)ccc2c1=O | 81.6% (active)
61 | CCCc1cc(=O)[nH]c(-n2nc(C)cc2NC(=O)c2cccc(Cl)c2)n1 | 101% (active)
62 | O=C(NN1CCOCC1)c1ccc(Oc2ccc(F)cc2)cc1 | 89.4% (active)
63 | Fc1c(F)c(F)c(Cn2nnc(-c3ccccc3)n2)c(F)c1F | 26.7%
64 | Fc1ccc2c(c1)C(=NNc1nc3ccccc3s1)CCS2 | -16.9%
65 | CN(Cc1csc(-c2ccccc2)n1)Cc1nc(Cc2cccc(F)c2)no1 | 90.6% (active)
66 | Cc1cc2c(cc1C)C(=O)C(N1CCOCC1)=C(c1ccccc1)C2=O | 40.4%
67 | Cc1ccc(-c2csc3nc[nH]c(=S)c23)cc1C | 31.2%
68 | ON=Cc1cccc(OCc2ccccc2)c1 | -7.21%
69 | COc1ccc(-c2csc(NCc3ccco3)n2)cc1 | 70.6% (active)
70 | COc1ccc2c(CC(=O)Nc3nc(CN4CCCCC4)cs3)coc2c1 | 26.5%
71 | Cc1ccc(F)cc1NC(=O)N1CCN(CCCOC(c2ccc(Cl)cc2)c2ccc(Cl)cc2)CC1 | 6.69%
72 | Cc1cnc(C)c(N2CCN(Cc3cc(C#CCO)cs3)CC2)n1 | 39%
73 | Fc1cccc2sc(Nc3nnc(-c4cccs4)o3)nc12 | 101% (active)
74 | CCCn1ncc(CN2CCOC(c3ccc(Cl)c(Cl)c3)C2)c1C (stereo unspecified) | 7.23%
75 | COC(=O)C1=C(C(=O)OC)C2=S(SC(c3ccc(OC)cc3)=C2)S1 (stereo unspecified) | 7.91%
76 | CSc1ccc(NC(=O)c2cn[nH]n2)cc1Cl | 95.5% (active)
77 | Clc1ccccc1-c1nnc(SCc2ccccc2)o1 | 74.3% (active)
78 | CC1CC(C)CN(C(=O)c2cc3c(s2)CCC3)C1 (stereo unspecified) | 8.3%

Row | SMILES | inhibition
79 | CCc1ccc(-c2cc(C(=O)N=Nc3c(O)[nH]c4ccccc34)[nH]n2)cc1 | 18.3%
80 | CCc1ccc(C(O)c2ncc(-c3ccc(C)cc3)[nH]2)cc1 (stereo unspecified) | 1.21%
81 | O=C(Nc1ccc(-n2cccn2)cc1)C1CCCCN1Cc1cc2ccccc2[nH]1 (stereo unspecified) | 80.4% (active)
82 | CCOC(=O)c1c(N)sc(C(N)=O)c1C | 84.7% (active)
83 | CCCCC1C=CCN1C(=O)c1c(O)cccc1O (stereo unspecified) | 3.76%
84 | Cc1nc(-n2nc(-c3cccs3)cc2NC(=O)c2ccccc2F)[nH]c(=O)c1C | 83.2% (active)
85 | O=S(=O)(Nc1ccc(OC(F)F)c(Cl)c1)c1ccc(F)c(Cl)c1 | -3.78%
86 | O=C(CC1CCS(=O)(=O)C1)Nc1ccc(F)c(-n2cccc2)c1 (stereo unspecified) | 58.4% (active)
87 | COc1ccc(CN2CCN(c3ncnc4c3cnn4-c3ccccc3)CC2)cc1F | 82.1% (active)
88 | COc1cccc2c1OCCCN(Cc1nc(-c3ccc(C(F)(F)F)cc3)oc1C)C2 | 23.4%
89 | Clc1ccc(N=C2SCCN2C2CCCCC2)cc1 | 90.5% (active)
90 | CC1=CCCC(C)(C)C1C=CC(C)=NNc1nc2ccccc2[nH]1 (stereo unspecified) | 36.3%
91 | O=C(NN=Cc1ccccc1O)c1cc(C23CC4CC(CC(C4)C2)C3)[nH]n1 | 28.4%
92 | COCC1(NC(=O)Nc2nc(-c3ccccc3)ns2)CCCC1 | 5.18%
93 | CC1CCCC(C)N1CCNc1ccc2c(-c3ccc(F)cc3)noc2n1 (stereo unspecified) | 47.2%
94 | CC1Cc2cc(S(N)(=O)=O)ccc2N1CCCc1ccccc1 (stereo unspecified) | -10.1%
95 | Cc1cccc(C)c1-n1nnnc1SC(C)C(=O)NC(=O)NC1CCCCC1 (stereo unspecified) | 81.5% (active)
96 | FC(F)Oc1ccc(-c2csc(=Nc3cccnc3)n2C2CC2)cc1 | 80.6% (active)
97 | O=C(NCCOc1ccccc1F)C12CC3CC(CC(C3)C1)C2 | 31.1%
98 | COc1ccc(C(=O)C=Cc2ccccc2Br)c(OC)c1 | 23.5%
99 | C=CC[n+]1c(-c2ccccc2)csc1Nc1ccccc1OC | 88.1% (active)
100 | Cc1cc(=O)[nH]c(-n2nc(C)cc2NC(=O)/C=C/c2ccc3c(c2)OCO3)n1 | 101% (active)
101 | CCOC(C)c1nc(CN2CCc3cc(Br)ccc32)cs1 (stereo unspecified) | 28.4%
